Measured values reported in PubChem BioAssay (NCI).
Compounds without any hit were thinned out: in the full panel of roughly 79,000, 15% have a hit. The source made the active and inactive calls. No stated cut-off is given here; in the data, active means growth inhibition above about 70%; inactive means the rest.

How the values were obtained:
[1] = NCI Yeast Anticancer Drug Screen. Data for the rad50 strain (AID 155);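 further: 0% = growth of vehicle-only cultures of the same strain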; conditions: S. cerevisiae rad50 strain growth inhibition, hits give high values
Outline: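 Readout: growth inhibition relative to vehicle-treated cultures. Compound exposure was carried out in a genetically defined yeast strain deficient in DNA damage repair.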

[2] = NCI Yeast Anticancer Drug Screen. Data for the mec2-1 strain (AID 157); conditions: S. cerevisiae mec2-1 strain, hits give high values
Outline: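 Readout is yeast growth inhibition, normalised to vehicle-treated controls, in the mec2-1 strain exposed to compound.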

[3] = NCI Yeast Anticancer Drug Screen. Data for the sgs1 mgt1 strain (AID 161);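 further: 0% = growth of cultures given vehicle only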; conditions: S. cerevisiae sgs1 mgt1 strain, hits give high values
Outline: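 Growth of a repair-deficient yeast mutant was monitored after compound treatment and expressed as inhibition relative to vehicle-treated cultures.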

[4] = NCI Yeast Anticancer Drug Screen. Data for the cln2 rad14 strain (AID 165);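 further: 0% = growth equal to vehicle treated cultures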; conditions: S. cerevisiae cln2 rad14 strain, hits give high values
Outline: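 Relative to vehicle controls, growth inhibition of compound-treated cln2 rad14 yeast was recorded.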

[5] = NCI Yeast Anticancer Drug Screen. Data for the bub3 strain (AID 167); conditions: S. cerevisiae bub3 mutant strain, hits give high values
Outline: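 Readout: yeast growth inhibition, expressed relative to vehicle-only wells. The test organism is a mutant strain from a panel with lesions in DNA repair or checkpoint genes.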

[6] = NCI Yeast Anticancer Drug Screen. Data for the mlh1 rad18 strain (AID 175); conditions: S. cerevisiae mlh1 rad18 strain growth inhibition, hits give high values
Outline: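 Test agents were incubated with a yeast strain of defined genotype (DNA damage repair defect). Inhibition of growth was derived by comparison with vehicle-exposed cultures.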

[7] = at 5.0 µM (retest, dose inferred, filed as 0.5)
[8] = at 50.0 µM (retest, dose inferred, filed as 5.0)

Measured: growth inhibition

CS(C)=O.[Cl-].[Cl-].[NH-]CC(O)CN(Cc1ccccc1)CC(O)CN.[Pt] (stereo not given)
inactive: [1]; [7] -15% | [1]; [8] 4% | [1]; at 50.0 µM 31.9% | [2]; [7] 18% | [2]; [8] 20% | [2]; at 50.0 µM 1% | [3]; [7] 2% | [3]; [8] 18% | [3]; at 50.0 µM 17.7% | [4]; [7] 39% | [4]; [8] 14% | [4]; at 50.0 µM -6.25% | [5]; [7] -19% | [5]; [8] -11% | [5]; at 50.0 µM -5.7% | [6]; [7] -13% | [6]; [8] -4% | [6]; at 50.0 µM 7.75%

C/C(=C/C(=O)/C=C/c1ccccc1)c1c(C)[nH]c2ccccc12
inactive: [1]; [7] -24% | [1]; [8] -3% | [1]; at 50.0 µM 4.3% | [2]; [7] -17% | [2]; [8] 3% | [2]; at 50.0 µM -19.1% | [3]; [7] -6% | [3]; [8] -4% | [3]; at 50.0 µM -7.4% | [4]; [7] 1% | [4]; [8] -6% | [4]; at 50.0 µM 34.4% | [5]; [7] 0% | [5]; [8] 1% | [6]; [7] 4% | [6]; [8] 16% | [6]; at 50.0 µM -0.4%
active: [5]; at 50.0 µM 81.9%

[O-][n+]1c2ccccc2nc2cc(Cl)ccc21
active: [1]; at 50.0 µM 92.2% | [6]; at 50.0 µM 84.8%
inactive: [1]; [7] -114% | [1]; [8] 11% | [2]; [7] -35% | [2]; [8] -32% | [2]; at 50.0 µM 21.6% | [3]; [7] -53% | [3]; [8] 6% | [3]; at 50.0 µM 68.5% | [4]; [7] -64% | [4]; [8] -46% | [4]; at 50.0 µM 25.6% | [5]; [7] -47% | [5]; [8] -1% | [5]; at 50.0 µM 48.1% | [6]; [7] -105% | [6]; [8] -17%

O=[N+]([O-])c1c(Br)ncn1Cc1ccccc1
active: [1]; [8] 92% | [2]; [8] 98% | [3]; [8] 90% | [4]; [8] 99% | [5]; [8] 99% | [6]; [8] 94%
inactive: [1]; [7] 26% | [1]; at 50.0 µM 68.8% | [2]; [7] 22% | [2]; at 50.0 µM 8.25% | [3]; [7] 14% | [3]; at 50.0 µM 22.4% | [4]; [7] 21% | [4]; at 50.0 µM 7.5% | [5]; [7] 35% | [5]; at 50.0 µM -4.85% | [6]; [7] 49% | [6]; at 50.0 µM 38.4%

COc1ccc(Cc2nc3ccccc3s2)cc1OC
inactive: [1]; [7] 42% | [2]; [7] 39% | [3]; [7] 61% | [4]; [7] 42% | [5]; [7] 51%
active: [1]; [8] 98% | [1]; at 50.0 µM 90.3% | [2]; [8] 99% | [2]; at 50.0 µM 92.8% | [3]; [8] 99% | [3]; at 50.0 µM 93.7% | [4]; [8] 97% | [4]; at 50.0 µM 91.9% | [5]; [8] 99% | [5]; at 50.0 µM 92.6% | [6]; [7] 73% | [6]; [8] 99% | [6]; at 50.0 µM 91.8%

CCNC(=S)N/N=C(/C)c1cccc(/C(C)=N\NC(=S)NCC)n1
inactive: [1]; [7] 1% | [1]; [8] 12% | [1]; at 50.0 µM 57.5% | [2]; [7] 10% | [2]; [8] 10% | [2]; at 50.0 µM 38.4% | [3]; [7] 13% | [3]; [8] 24% | [3]; at 50.0 µM 63.7% | [4]; [7] 8% | [4]; [8] 6% | [4]; at 50.0 µM 19.1% | [5]; [7] 18% | [5]; [8] 38% | [5]; at 50.0 µM 54.2% | [6]; [7] 12% | [6]; [8] 22% | [6]; at 50.0 µM 37.7%

CCN(CC)CC(O)CNc1ccc(NCC(O)CCl)c2c1C(=O)c1ccccc1C2=O (stereo not given)
active: [1]; [7] 98% | [1]; [8] 98% | [2]; [7] 98% | [2]; [8] 98% | [3]; [7] 98% | [3]; [8] 98% | [4]; [7] 97% | [4]; [8] 97% | [5]; [7] 97% | [5]; [8] 97% | [6]; [7] 99% | [6]; [8] 99%
inactive: [1]; at 50.0 µM 36% | [2]; at 50.0 µM -19.1% | [3]; at 50.0 µM 7.1% | [4]; at 50.0 µM 10.8% | [5]; at 50.0 µM 12.4% | [6]; at 50.0 µM 19.1%

CCCCCCCCCCCCOP(=O)(N1CC1(C)C)N1CC1(C)C (stereo not given)
active: [1]; at 50.0 µM 72.7% | [2]; [8] 71% | [3]; at 50.0 µM 82.8% | [4]; [8] 72% | [5]; [8] 97% | [5]; at 50.0 µM 87.3% | [6]; [8] 87% | [6]; at 50.0 µM 80.5%
inactive: [1]; [7] 4% | [1]; [8] 61% | [2]; [7] 2% | [2]; at 50.0 µM 58.1% | [3]; [7] 1% | [3]; [8] 67% | [4]; [7] 16% | [4]; at 50.0 µM 34.2% | [5]; [7] 24% | [6]; [7] 4%

CC(=O)OC1CCC2(C)C(C1)C(OC(C)=O)CC1C3CCC(c4cccc(=O)o4)C3(C)CCC12 (stereo not given)
active: [1]; at 50.0 µM 85.1% | [2]; [8] 84% | [2]; at 50.0 µM 86.7% | [3]; [8] 72% | [3]; at 50.0 µM 84.8% | [4]; [8] 76% | [4]; at 50.0 µM 84.9% | [5]; [8] 79% | [5]; at 50.0 µM 81.2% | [6]; at 50.0 µM 85%
inactive: [1]; [7] 2% | [1]; [8] 64% | [2]; [7] 11% | [3]; [7] 17% | [4]; [7] 5% | [5]; [7] -2% | [6]; [7] -6% | [6]; [8] 66%

NC(C(=O)O)C1=CCCCCC1 (stereo not given)
active: [5]; [8] 98%
inactive: [1]; [7] 2% | [1]; [8] -6% | [1]; at 50.0 µM 49.5% | [2]; [7] 20% | [2]; [8] 66% | [2]; at 50.0 µM 13.8% | [3]; [7] 6% | [3]; [8] -1% | [3]; at 50.0 µM 9.35% | [4]; [7] 12% | [4]; [8] 54% | [4]; at 50.0 µM -6.65% | [5]; [7] 63% | [5]; at 50.0 µM -5.95% | [6]; [7] -3% | [6]; [8] -4% | [6]; at 50.0 µM 15.4%
